Assay results from PubChem BioAssay (Tox21).
Records with an inconclusive call do not appear. Entries that show only a call come without a potency. Active and inactive are the calls of the source. Calls come from the whole dose curve; as a rule, active = well fitted inhibition curve with a large enough effect in the repeat runs; inconclusive = weak or mixed curves; inactive = no such curve, though single readings can be large or run the other way.
Potency is the fitted concentration of half-maximal effect.

What follows are compounds tested against Cytochrome P450 3A4 (Homo sapiens) (UniProt P08684) (assay: Cytochrome P450 Family 3 Subfamily A Member 4 (CYP3A4) small molecule antagonists: luciferase reporter qHTS assay (AID 1671201; note: nearly all actives have a fitted effect of over 50% in size)). Details: P450-Glo CYP3A4 enzyme, luciferin luminescence, 1 h; series mostly up to 115 µM.
Sequence of Cytochrome P450 3A4 (Homo sapiens) (P08684 whole entry, looked up): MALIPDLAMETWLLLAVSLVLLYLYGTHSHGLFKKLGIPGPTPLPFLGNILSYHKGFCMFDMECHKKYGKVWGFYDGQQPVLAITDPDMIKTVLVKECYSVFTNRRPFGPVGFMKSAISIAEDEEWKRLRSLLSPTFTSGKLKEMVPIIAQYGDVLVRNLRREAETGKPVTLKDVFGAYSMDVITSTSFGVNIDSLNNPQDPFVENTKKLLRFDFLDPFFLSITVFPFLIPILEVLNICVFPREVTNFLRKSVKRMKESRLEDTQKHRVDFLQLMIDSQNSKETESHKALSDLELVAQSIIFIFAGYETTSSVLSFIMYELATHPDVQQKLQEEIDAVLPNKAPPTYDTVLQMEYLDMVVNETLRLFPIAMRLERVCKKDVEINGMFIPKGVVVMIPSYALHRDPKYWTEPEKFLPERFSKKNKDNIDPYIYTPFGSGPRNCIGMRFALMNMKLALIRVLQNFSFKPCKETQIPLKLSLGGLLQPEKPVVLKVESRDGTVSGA
From the text: National Center for Advancing Translational Sciences [NCATS]
U.S. Environmental Protection Agency [EPA]
National Institutes of Environmental Health Sciences [NIEHS]
National Toxicology Program [NTP]
U.S. Food and Drug Administration [FDA]
Cytochrome P450 (CYP) enzymes are membrane-bound hemeproteins that play a key role in metabolism of drugs and xenobiotics. Evaluation of the effect of chemicals on CYP isozymes is useful to minimize the adverse drug reactions and toxicities in drug development process. Tox21 chemicals were tested for their effect on CYP enzyme activities by using P450-Glo (TM) screening systems (Promega Corporation, Madison, WI). These systems provide a luminescent method containing proluciferin substrates and are converted to luciferin products by CYP isozymes. The luciferin products formed are detected with a luciferin detection reagent, and the amount of light produced is proportional to CYP activity. P450-Glo (TM) CYP3A4 screening system (Catalog. No. V9910) was used to detect the compounds that interfere in CYP3A4 activity. The positive control compound used for CYP3A4 assay is ketoconazole (Sigma-Aldrich, St. Louis, MO).
Tox21 Assay Protocol Summary:
Two ul of enzyme-substrate mix was dispensed into medium binding white/solid 1536-well plates (Greiner Bio-One North America Inc., Monroe, NC) using a BioRaptr Flying Reagent Dispenser (FRD, Beckman Coulter, Brea, CA). Compounds dissolved in DMSO and positive control (ketoconazole) were transferred to the assay plates at 23 nl using a Pintool station (Wako, San Diego, CA). The assay plates were incubated at room temperature for 10 min. Then 2 ul of NADPH regeneration solution was added to each well of the assay plates using an FRD and incubated at room temperature for 1 h. The reaction was stopped by adding 4 ul of detection reagent using an FRD and after 20 min incubation at room temperature the luminescence signal was measured using a ViewLux plate reader (Perkin Elmer, Shelton, CT). Data were expressed as relative luminescence units.
For `Cc1ccc(Cl)c(OCC(O)CNC(C)(C)C)c1` (stereo not given), the Potency was “inactive”.
For `O=c1[nH]nc(-c2ccc([N+](=O)[O-])o2)o1`, the Potency was “inactive”.
In the case of `C=CC(C)CCC=C(C)C` (stereo not given), the Potency is reported as “inactive”.
With `CCOc1cc(OCC)c(C(C)=O)cc1OCC` the Potency was 35 µM (active).
For `CC[C@H](NC(C)C)[C@H](O)c1ccc(O)c2[nH]c(=O)ccc12`, the Potency was “inactive”.
In the case of `Cc1cc(C)c(C)c(O)c1`, the Potency is reported as “inactive”.
For `O=C(O)c1ccc(O)c(O)c1`, the Potency was “inactive”.
In the case of `CCCCCCCCCCCCN1CCOCC1`, the Potency is reported as “inactive”.
With `COC(=O)Cc1cccc2ccccc12` the Potency was “inactive”.
With `NC(=O)c1ccccc1C(N)=O` the Potency was 63.5 µM (active).
With `CNc1ccccc1` the Potency was “inactive”.
`CCCCCCCCCCCCSCCOCCO` was tested, and the Potency was “inactive”.
In the case of `C[Si](C)(C)O[Si](C)(C)O[Si](C)(C)C`, the Potency is reported as “inactive”.
For `Cc1c(Nc2ncccc2C(=O)O)cccc1C(F)(F)F`, the Potency was “inactive”.
With `COc1cccc([C@H](O)C2CCN(CCc3ccc(F)cc3)CC2)c1OC` the Potency was “inactive”.
For `CCC1=C(C)CN(C(=O)NCCc2ccc(S(=O)(=O)NC(=O)NC3CCC(C)CC3)cc2)C1=O` (stereo not given), the Potency was “inactive”.
For `C[C@H](N)C(=O)N[C@@H](C)C(=O)NC1[C@H]2CN(c3nc4c(cc3F)c(=O)c(C(=O)O)cn4-c3ccc(F)cc3F)C[C@@H]12` (stereo not given in full), the Potency was 12.3 µM (active).
In the case of `Clc1nc2ccccc2nc1Cl`, the Potency is reported as “inactive”.
For `CCC(=O)O[C@@H]1C[C@H]2CC[C@]1(C)C2(C)C`, the Potency was “inactive”.
For `CC(C)(C)N`, the Potency was “inactive”.
With `CC1(C)CC(O)CC(C)(C)N1[O]` the Potency was “inactive”.
`O=C1c2ccccc2C(=O)C1c1ccc2cc(S(=O)(=O)O)cc(S(=O)(=O)O)c2n1` was tested, and the Potency was “inactive”.
For `Cc1c(Cl)cccc1[N+](=O)[O-]`, the Potency was “inactive”.
With `O=S(=O)(O)c1cc(Cl)c(Cl)cc1Cl` the Potency was “inactive”.
With `c1ccc(-c2ccc(-c3ccccc3)cc2)cc1` the activity change, negative = inhibition was -14.7% [at 23.6 µM] (inactive).
`OCCCO` was tested, and the Potency was “inactive”.
For `FC(F)(Cl)C(F)(Cl)Cl`, the Potency was “inactive”.
`N#CCCCC(C#N)CCC#N` (stereo not given) was tested, and the Potency was “inactive”.
With `Cc1cc(SC2=C(O)C[C@@](CCc3ccc(N)cc3)(C(C)C)OC2=O)c(C(C)(C)C)cc1CO` the Potency was 3.99 µM (active).
`CCc1ccc2c(c1)C(=O)c1ccccc1C2=O` was tested, and the Potency was 17.8 µM (active).
In the case of `CCC(C)CCCC(C)(C)O` (stereo not given), the Potency is reported as “inactive”.
With `SCCOCCOCCS` the Potency was 17.8 µM (active).
`Cc1c(Cl)cccc1Nc1ccccc1C(=O)O` was tested, and the Potency was “inactive”.
In the case of `CCC(C)C1N=C(C)C(C)S1` (stereo not given), the Potency is reported as 25.2 µM (active).
`CCCCCCCCCCCCSC#N` was tested, and the Potency was “inactive”.
For `O=Cc1ccc(Cl)c([N+](=O)[O-])c1`, the Potency was 71 µM (active).
In the case of `Cc1cccc(C)c1NC(=O)CN1CCCC1`, the Potency is reported as “inactive”.
For `CC/C=C\CCO`, the Potency was “inactive”.
For `Cc1cc(N)n(-c2ccccc2)n1`, the Potency was “inactive”.
`Cc1nc2sccn2c(=O)c1CCN1CCC(=C(c2ccc(F)cc2)c2ccc(F)cc2)CC1` was tested, and the Potency was “inactive”.
